# Bioassay records as filed in PubChem.
# A selection: hits, their analogues and other compounds. The true share with any hit is near 3.1%.
# TRb SRC2 PPI = inhibitors of human thyroid hormone receptor beta-SRC2 interaction. actives 0.065% (n = 280,000). TRbeta-SRC2 peptide binding, fluorescence polarization; receptor liganded with 1 µM T3. Potency, µM (doses to about 106 µM), inactives show at the top dose activity change, negative = inhibition, actives largely listed as inhibitors. P10828. AID 1469;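 also: plate controls were bound peptide for no effect and peptide without receptor for full effect; nearly all actives have a fitted effect of over 50% in size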
# Target sequence (P10828 whole entry, looked up): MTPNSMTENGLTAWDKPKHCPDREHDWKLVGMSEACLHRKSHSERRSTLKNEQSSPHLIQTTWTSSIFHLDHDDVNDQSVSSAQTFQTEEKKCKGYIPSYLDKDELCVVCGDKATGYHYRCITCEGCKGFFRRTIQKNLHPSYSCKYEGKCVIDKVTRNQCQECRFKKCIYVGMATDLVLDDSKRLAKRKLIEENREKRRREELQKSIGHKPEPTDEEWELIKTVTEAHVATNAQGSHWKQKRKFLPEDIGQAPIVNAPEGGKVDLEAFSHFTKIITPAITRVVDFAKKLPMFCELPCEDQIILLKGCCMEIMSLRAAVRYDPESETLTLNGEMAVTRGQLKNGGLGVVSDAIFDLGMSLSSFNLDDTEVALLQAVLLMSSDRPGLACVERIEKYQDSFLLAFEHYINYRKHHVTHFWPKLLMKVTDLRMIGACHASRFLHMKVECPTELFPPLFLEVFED
#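 Read-out is fluorescence polarization (555 nm excitation, 632 nm emission) of a Texas Red SRC2 coactivator peptide; loss of signal reflects blocked binding to human TRb ligand-binding domain in the presence of 1 uM T3.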
# Tau fluor cs = counter-screen for tau fibril formation inhibitors. Potency, µM (doses to about 57.7 µM), without a hit: at the highest dose activity change, negative = decrease. tau K18 P301L Alexa594 fluorescence, heparin fibrillization. actives 0.93% (n = 280,000). AID 1463; also: nearly all actives have a fitted effect of over 55% in size
#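 Human tau K18 P301L (15 uM unlabeled, 0.24 uM Alexa 594-labeled) in 100 mM sodium acetate pH 7 with 20 uM heparin, 6 hr at 37 C. ThT 30 uM added, 1 hr ambient; Alexa 594 FP and total fluorescence read at 555/632 nm.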
# Tau ThT inhib = blocks human tau fibril formation measured by thioflavin T; P10636; recombinant tau K18 P301L (four-repeat tau fragment), heparin-induced fibrillization, ThT fluorescence; Potency, µM (series often up to 57.4 µM), inactives show at the top dose activity, negative = inhibition, hits mostly inhibitors; actives 2.1% (n = 270,000); AID 1460; also: nearly all actives have a fitted effect of over 55% in size
# Target sequence (P10636 561-689 P618L limits assumed): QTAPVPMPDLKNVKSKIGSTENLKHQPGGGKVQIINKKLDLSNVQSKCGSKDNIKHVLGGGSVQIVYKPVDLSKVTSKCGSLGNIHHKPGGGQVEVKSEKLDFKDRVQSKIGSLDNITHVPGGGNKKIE
#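 Recombinant human tau K18 fragment […] carrying P301L, 15 uM unlabeled plus 0.24 uM Alexa 594-labeled, was fibrillized with 20 uM heparin in 100 mM sodium acetate pH 7 for 6 hr at 37 C; 30 uM ThT fluorescence read after 1 hr.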
# GoLoco inh red = RGS12 GoLoco-Gai1 interaction inhibition; Gai1:RGS12 GoLoco peptide FP, rhodamine, 10 min; Potency, µM (top dose mostly 61.6 µM), for inactives: at the highest dose activity, negative = inhibition, most hits filed as inhibitors; actives 0.44% (n = 230,000); AID 880; active = well fitted inhibition curve with a large enough effect, not every such curve was filed as active; inactive = no such curve, though single readings can be large or run the other way; also: nearly all actives have a fitted effect of over 30% in size
# TexasRed fluor = Texas Red fluorescence interference in TRb-SRC2 counter-screen. TRb/SRC2 Texas Red total fluorescence interference. Potency, µM (top dose mostly 106 µM), inactives show at the top dose fluorescence change, negative = quenching. actives 0.29% (n = 280,000). AID 1479; active = well fitted curve in either direction with a large enough effect; inconclusive = small, poorly fitted or top-dose-only effect
#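 Flags fluorescent or light-absorbing compounds by total fluorescence, S + 2P, at 555 nm excitation and 632 nm emission. Mixture: 20 nM Texas Red SRC2 peptide, 0.6 uM human TRb LBD, 1 uM T3, 5% DMSO; compound exposure 5 h at ambient temperature.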
# Tau FP inhib = inhibitors of human tau fibril formation. P10636. K18 P301L tau heparin fibrillization, Alexa594 FP, 6 h. Potency, µM (titrated, usually from 57.7 µM), for inactives: at the highest dose activity, negative = inhibition, hits mostly inhibitors. actives 0.39% (n = 280,000). AID 1468; also: nearly all actives have a fitted effect of over 55% in size
#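 Steps: dispense K18 P301L tau (15 uM plus 0.24 uM Alexa 594 tracer, final) in pH 7 sodium acetate; add compound; add heparin (20 uM final); incubate 6 hr, 37 C; add ThT (30 uM final); after 1 hr ambient, read FP.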
# An asterisk follows results filed as active; ? = inconclusive; / = no result shown; ! = repeats disagree; [ ] = remark or other dose. Unless noted, calls follow the shape of the dose curve; as a rule, active = well fitted curve in the direction sought with a large enough effect; inconclusive = small, poorly fitted or top-dose-only effect, or another doubt; inactive = no such curve, though single readings can be large; an effect the other way counts as inactive or inconclusive. Unless noted, % is scaled to controls: 0 for no effect and ±100 for the full control effect; potency is read from the fitted curve at half-maximal effect.
SMILES,TRb SRC2 PPI,Tau fluor cs,Tau ThT inhib,GoLoco inh red,TexasRed fluor,Tau FP inhib
S=C(S)N1CCCC1,2%,-14%,32µM*,-20%,-4%,?
O=C(O)c1ccccc1SCC(=O)N1c2ccccc2Sc2ccccc21,-19%[53 µM],0%,4%,31%,0.089µM*[quencher],7%
CCN(CC)c1ccc(C=C2C(=O)N(C)C(=S)N(C)C2=O)o1,3%,-1%,10µM*,203%,2%,-12%
C=CCOc1ccc(CC2C(=O)N(C)C(=O)N(C)C2=O)cc1,-9%,-7%,?,-6%,-1%,-5%
COc1ccc(Cn2c(N)c(C(=O)NCc3ccco3)c3nc4ccccc4nc32)cc1,-21%,?,20µM*,51%,-7%,-6%
CCN1C(=O)C(=C/C=C/c2ccco2)C(=O)N(CC)C1=S,?,-13%,16µM*,-55%,28µM*[fluorescent],?
CN1C[C@@H](C(=O)N[C@@]2(C)O[C@]3(O)C4CCCN4C(=O)[C@@H](Cc4ccccc4)N3C2=O)C=C2c3cccc4[nH]cc(c34)C[C@@H]21 (stereo partly drawn),-9%,?,?,-27%,?,?
O=C1NC(=O)[C@]2(Cc3ccccc3N3CCN(c4ccccc4)CC32)C(=O)N1Cc1ccccc1 (stereo partly drawn),11%,-20%,32µM*,8%,-1%,?
CC(=O)OC1CC2C(C)(C)C(O)C=C[C@@]2(C)C2CC[C@]3(C)C(=CC(=O)OC3c3ccoc3)[C@]12C (stereo partly drawn),-5%,-14%,35µM*,1%,0%,?
CC(C)c1ccc(N2C(=O)NC(=O)/C(=C\c3cnc(-c4ccccc4)nc3)C2=O)cc1,1%,-19%,22µM*,86%,1%,?
O=C1CCO1,10%,-9%,-6%,3%,-1%,0%
CC[n+]1c(-c2ccccc2)c2cc(N)ccc2c2ccc(N)cc21,35µM*!,?,4µM*,5.6µM*,45µM*![fluorescent],11µM*
CC1(C)CCC(Cc2ccc(Cl)cc2)C1(O)Cn1cncn1 (stereo not drawn),4%[201 µM],/,/,/,2%[201 µM],/
O=c1cc(CN2CC=C(c3ccccc3)CC2)c2c(ccc3ccccc32)o1,4%,-22%,?,12%,11%,-8%
Oc1ccccc1O,5%,?,?,-53%,-2%,?
CC(C)[C@@]1(NC(=O)[C@@H]2C[C@@H]3c4cccc5[nH]cc(c45)C[C@H]3N(C)C2)O[C@@]2(O)C3CCCN3C(=O)[C@H](Cc3ccccc3)N2C1=O (stereo partly drawn),-5%,7.1µM*[quencher],?,4%,?,?
O=C1NC(=O)N(Cc2ccc(F)cc2)C(=O)/C1=C\c1ccc([N+](=O)[O-])s1,14%,?,/,41%,3%,0.35µM*
C=CCSc1nc2c(c(-c3ccsc3)c1C#N)CN(C)CC2,-11%,20µM*[quencher],14µM*,-11%,2%,?
CN(C)C(=O)Nc1ccc(Cl)cc1,8%[201 µM],/,/,5%,-2%[201 µM],/
Nc1ncnc2c1nc(Sc1ccc(Cl)cc1)n2[C@@H]1O[C@@H]2COP(O)(=S)O[C@H]2[C@H]1O (stereo partly drawn),-3%,/,/,/,3%,/
CC1CCCN(c2ccc(C(=O)N3CCC4(CC3)OCCO4)cc2[N+](=O)[O-])C1 (stereo not drawn),2%,3%,-12%,-4%,-1%,-2%
CCOC(=O)c1ncc2[nH]c3ccc(OCc4ccccc4)cc3c2c1COC,-1%,4µM*[quencher],?,7%,-2%,-16%
CN(C)C(=O)OCc1n(C)cc[n+]1C,0%,-2%,0%,5%,4%,2%
CCN(C(=O)CN1CC=C(c2ccccc2)CC1)c1c(N)n(Cc2ccccc2)c(=O)[nH]c1=O,1%,4%,-7%,11%,-3%,1%
COc1ccc(CN2CCc3nc(N4CCN(c5ccc(F)cc5)CC4)ncc3C2)c(OC)c1OC,7%,-17%,?,/,-3%,-1%
SMILES,TRb SRC2 PPI,Tau fluor cs,Tau ThT inhib,GoLoco inh red,TexasRed fluor,Tau FP inhib
O=[N+]([O-])c1ccc(N2CCNCC2)c2ncccc12,-3%,-13%,?,2%,-3%,-2%
C/C1=C\[C@@H](C)C/C=C/[C@H]2[C@@H]3O[C@]3(C)[C@@H](C)[C@H]3[C@H](Cc4c[nH]c5ccccc45)NC(=O)[C@]32C(=O)/C=C/C(=O)[C@@H]1O,-11%,?,0.89µM*,-4%,-1%,-19%
NC[C@H](CC(=O)O)c1ccc(Cl)cc1,-2%,-5%,-2%,3%,-1%,4%
COc1cc2c(cc1OC)-c1c(O)c(OC)cc3c1[C@H](C2)N(C)CC3,40µM*,?,5µM*,11µM*,?,11µM*
O=C1NC(=S)NC(=O)C1=Cc1cccn1-c1ccc(O)cc1,-7%,?,25µM*,13%,-4%,-7%
Cc1cccc(N2C(=O)CSC23C(=O)N(CC(=O)Nc2cccc(Cl)c2)c2ccccc23)c1 (stereo not drawn),3%,?,11%,/,2%,25µM*
Cc1[nH]n(-c2ccccc2)c(=O)c1C(c1cccc([N+](=O)[O-])c1O)c1c(C)[nH]n(-c2ccccc2)c1=O,1%,?,7.9µM*,8%,2%,-9%
CN[C@@H]1C[C@H](c2ccc(Cl)c(Cl)c2)c2ccccc21,-7%,-19%,-23%,1%,1%,1%
CC1=NN(c2ccccc2)C(=O)C1=C(C)C,3%,?,11µM*,112%,1%,-9%
CN1C[C@@H](CO)C=C2c3cccc4[nH]cc(c34)CC21 (stereo partly drawn),-8%,?,?,-12%,-1%,-7%
NC(Cc1cc(O)c(O)cc1O)C(=O)O (stereo not drawn),13%,?,14µM*,14µM*,11µM*[quencher],?
C#CCN1CCN(c2cccc(C(F)(F)F)c2)CC1,-5%,-12%,-6%,-18%,-6%,-12%
Cc1cccc(OCC(=O)Nc2cc(-c3ccccc3F)nn2-c2ccccc2)c1,-11%,-1%,-2%,/,1%,?
Oc1ccccc1/C=N/NP(=S)(c1ccccc1)c1ccccc1,-9%,?,-2%,-15%,-4%,?
COc1ccc(Cn2c(O)c(/C=N/NC(=O)c3ccccc3O)c(=O)[nH]c2=O)cc1,-14%,?,22µM*,9%,?,2%
CN1CCc2nc(SCc3ccccc3Br)c(C#N)cc2C1,-8%,?,?,13%,0%,-11%
O=[N+]([O-])c1ccc(N2CCCC2)c2ccncc12,11%,-10%,13µM*,12%,-2%,0%
Cn1c(O)c(/C=C2\N=c3ccccc3=C2CCNC(=S)NC2CC2)c(=O)n(C)c1=O,?,-19%,11µM*,-72%,-2%,?
